Source: PubChem BioAssay
In the library only some 2.3% were active in any assay of this set; here they are far more common.
MITF TRPM1 inh – inhibitors of MITF-dependent TRPM1 promoter reporter, primary screen, cell-based, SK-MEL-5, single point, luciferase. actives 0.83% (n = 330,000). inhibition, % at 12.5 µM. SK-MEL-5 TRPM1 promoter luciferase, 24 h. AID 488899, 2010;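 active = mean inhibition across replicates of 60% or more, whatever share of single replicates reaches that level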
697 NFkB inh – inhibitors of PMA/ionomycin-induced NF-kB reporter, 697 cells, primary screen, B-cell NF-kB inhibitor project, cell-based, luminescence, uHTS; 697 B-cell NF-kB luciferase reporter, 16 h; inhibition, % at 4 µM; actives 0.33% (n = 330,000); in the data active = inhibition above about 35%
Jurkat NFkB inh – inhibitors of induced NF-kB luciferase reporter, primary screen, TCR NF-kB activation inhibitor project, cell-based, luminescence, uHTS; Jurkat, PMA/ionomycin-induced NF-kB luciferase reporter; inhibition, % at 4 µM; actives 0.53% (n = 330,000); in the data active = inhibition above about 50%
LMP1 NFkB inh – EBV LMP1-driven NF-kappaB luciferase reporter inhibitors, primary screen, cell-based, luminescence, single point. LMP1-induced NF-kappaB luciferase reporter cells. inhibition, % at 12.5 µM. actives 0.69% (n = 350,000). AID 504558, 2011; in the data active = inhibition above about 41%;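 note: 0% = neutral control wells and 100% = reference inhibitor control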
Gli-Sufu antag – Gli-Sufu pathway antagonists, primary screen, luciferase luminescence, Sufu-KO-LIGHT cells, uHTS | Sufu-KO-LIGHT fibroblasts, Gli luciferase reporter luminescence | inhibition, % at 5 µM | actives 0.74% (n = 340,000) | AID 588413, 2011;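 active = inhibition above about 55%, limit read from the data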;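 note: 0% = DMSO-treated cells and 100% = wells with medium but no cells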
Shn3 3UTR inh – reduction of Shn3 3'UTR firefly luciferase signal, primary screen, Schnurri-3 inhibitor project, cell-based, Clone20 osteoblasts, set 2. AID 588674, 2011. inhibition, % at 12.5 µM. Clone20 osteoblast Shn3 3'UTR firefly luciferase, 24 h. actives 0.52% (n = 360,000);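 active = mean inhibition of at least 75% with every replicate also reaching 75%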;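 note: 0% = median of neutral control wells and 100% = pilot-screen positive control compound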
Jurkat NFkB conf – PMA/ionomycin-induced NF-kB reporter inhibitors, Jurkat retest, confirmation, T-cell NF-kB inhibitor project, cell-based, luminescence, single concentration. actives 27% (n = 2,700). shares compounds with Jurkat NFkB inh. inhibition, % at 4 µM. AID 435020, 2010. Jurkat NF-kB luciferase, 16 h;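 active = inhibition reaching about 45% at 4 µM in either replicate, limit read from the data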;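 note: plate controls were PMA/ionomycin stimulated DMSO wells for no effect and unstimulated DMSO wells for full effect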
* hit, by the source's call; · = not tested or not shown.

SMILES	MITF TRPM1 inh	697 NFkB inh	Jurkat NFkB inh	LMP1 NFkB inh	Gli-Sufu antag	Shn3 3UTR inh	Jurkat NFkB conf
O=C(Nc1ccccc1)C1=C[C@H](c2ccc3c(c2)OCO3)C[C@H](OCCCCO)O1	-28	3	-7	-6	-28	-64	·
COc1ccc(CC(=O)N/N=C(\C)CC(=O)Nc2ccc3c(c2)OCCO3)cc1OC	·	-10	-12	-1	15	3	·
O=C(O)c1cccc(-c2ccc(/C=C3/SC(=Nc4ccccc4)N(Cc4cccnc4)C3=O)o2)c1	-1	-112	-37	5	-12	-25	·
Cc1cc(C)nc(NS(=O)(=O)c2ccc(NC(=O)CN3C(=O)S/C(=C\c4ccccc4)C3=O)cc2)n1	9	-17	-4	4	0	7	·
Nc1cc2c(cc1Br)-c1c(C(=O)O)cccc1C2O (stereo not drawn)	-14	·	·	23	17	86*	·
Nc1ncc(-c2nnnn2-c2ccc(Cl)cc2)c(-c2ccc(Cl)cc2)n1	27	-28	56*	11	2	0	21
O=c1cc(-c2ccc(O)cc2)oc2c(-c3c(O)cc(O)c4c(=O)cc(-c5ccc(O)cc5)oc34)c(O)cc(O)c12	6	30	-6	1	34	-6	·
O=C(CCc1nc2ccccc2c(=O)[nH]1)OCc1cccc(C(F)(F)F)c1	7	-3	12	6	3	-4	·
O=C(N/N=C/c1ccc(Cl)cc1Cl)c1n[nH]c2c1CCCC2	-57	-127	16	-7	-63	-74	·
CCCC(=O)NC(c1ccc(OC)cc1)c1ccc2cccnc2c1O (stereo not drawn)	73*	-17	62*	70*	47	92*	60*
Cc1ccc(S(=O)(=O)Cc2ccc(C(=O)N3CCN(c4cccc(C)c4C)CC3)o2)cc1	1	-33	58*	21	-4	38	52*
O=C(Nc1ccccc1)c1ccccc1NS(=O)(=O)c1ccc(Cl)s1	-2	3	18	9	-22	24	·
COc1cc(/C=C2\SC(=O)NC2=O)ccc1Oc1ccc([N+](=O)[O-])cc1[N+](=O)[O-]	19	25	-4	8	10	-6	·
COc1cc(C2CC(=O)c3cnc(N4CCN(Cc5ccccc5)CC4)nc3C2)cc(OC)c1OC (stereo not drawn)	29	-73	59*	20	-10	39	16
CCN(CC(=O)Nc1ccccc1OC)C(=O)C1CC2C=CC1C2 (stereo not drawn)	0	-11	7	-9	5	-3	·
COc1cc2c(cc1OC)-c1cc(N3CCCc4ccccc43)nc(=O)n1CC2	-7	19	-2	11	0	-1	·
CCOc1ccccc1N1CC(O)=C(c2nc3ccccc3s2)C1=N	36	-11	59*	2	9	16	47
CC(/C=C/c1ccc(O)cc1)=N/O	-24	-39	-14	-9	12	-10	·
COc1ccc(NC(=S)NNc2ccc([N+](=O)[O-])cc2S(=O)(=O)Nc2ccc(C)cc2C)cc1	4	-42	2	12	-11	25	·
COCCNc1nc(NCCCN(C)C)c2sccc2n1	·	·	·	·	·	-24	·
COc1ccc(/C=N/NC(=O)c2cccnc2)cc1COc1ccc([N+](=O)[O-])c(C)c1	8	-23	57*	-5	-19	8	21
Cc1ccccc1N(C(=O)c1snc(C(N)=O)c1N)C(C)C(=O)NC1CCCCC1 (stereo not drawn)	5	14	0	2	1	0	·
CC(=O)c1ccc(NS(=O)(=O)Cc2ccc(Cl)cc2)cc1	-3	-15	-8	-12	-3	-19	·
CCOC(=O)NC(=S)Nc1ccc(OC)cc1	-35	12	-10	-9	-20	-20	·
